Only some compounds are listed: those with a hit (about 3.2% of all), similar ones and a draw of the others.
Tau fibril ThT = inhibitors of human tau fibril formation, thioflavin T binding | recombinant tau K18 P301L, heparin-induced fibrillization, ThT fluorescence | P10636 | Potency, µM (titrated, usually from 57.4 µM), inactives show at the highest dose activity, negative = inhibition, actives largely listed as inhibitors | 270,000 compounds, 2.1% hits; further: potency means the concentration at half of the fitted maximal effect; on the % scale 0 is the no-effect control and ±100 the full control effect; nearly all actives have a fitted effect of over 55% in size
Target sequence (P10636 561-689 P618L limits assumed): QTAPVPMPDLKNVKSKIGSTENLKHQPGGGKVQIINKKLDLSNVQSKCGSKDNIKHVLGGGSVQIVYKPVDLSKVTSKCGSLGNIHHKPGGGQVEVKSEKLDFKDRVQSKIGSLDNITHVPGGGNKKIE
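K18 P301L tau (15 uM + 0.24 uM Alexa 594-tagged), heparin 20 uM, NaOAc pH 7, 6 h 37 C; ThT 30 uM, 1 h RT, ex 450/em 510 nm.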
Tau fibril FP = blocks human tau fibril formation measured by polarization; 280,000 compounds, 0.39% hits; AID 1468; P10636; K18 P301L tau heparin fibrillization, Alexa594 FP, 6 h; Potency, µM (series often up to 57.7 µM), without a hit: at the top dose activity, negative = inhibition, usual class: inhibitors; further: potency means the concentration at half of the fitted maximal effect; on the % scale 0 is the no-effect control and ±100 the full control effect; nearly all actives have a fitted effect of over 55% in size
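Quantitative HTS format: compounds meet 15 uM recombinant K18 P301L tau and Alexa 594-tau tracer in 100 mM sodium acetate pH 7; 20 uM heparin triggers fibrillization at 37 C over 6 hr; FP gives the signal.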
TexasRed fluor = alters Texas Red total fluorescence, flagging assay interference; 280,000 compounds, 0.29% hits; AID 1479; TRb/SRC2 Texas Red total fluorescence interference; Potency, µM (highest dose often 106 µM), for the others: at the highest dose fluorescence change, negative = quenching; active means well fitted curve in either direction with a large enough effect; inconclusive means small, poorly fitted or top-dose-only effect; further: potency means the concentration at half of the fitted maximal effect; on the % scale 0 is the no-effect control and ±100 the full control effect
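Human TRb ligand-binding domain at 0.6 uM with 20 nM Texas Red SRC2 peptide in Tris buffer containing 1 uM T3 and 5% DMSO, incubated with compound 5 h at ambient temperature. Total fluorescence (555/632 nm) calculated as parallel + 2 × perpendicular.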
TRb-SRC2 inh = disrupts binding of human TR beta to SRC2. TRbeta-SRC2 peptide binding, fluorescence polarization; receptor liganded with 1 µM T3. Potency, µM (titrated, usually from 106 µM), without a hit: at the highest dose activity change, negative = inhibition, hits mostly inhibitors. 280,000 compounds, 0.065% hits. P10828;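 further: potency means the concentration at half of the fitted maximal effect; plate controls were bound peptide for no effect and peptide without receptor for full effect; nearly all actives have a fitted effect of over 50% in size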
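Human TRb ligand-binding domain (0.6 uM) is mixed with 20 nM Texas Red SRC2 peptide and 1 uM T3; after compound addition and 5 hr at ambient temperature, polarization is measured and normalized to unbound and bound controls.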
GoLoco inh red = inhibitors of human Gai1-RGS12 GoLoco interaction (red fluorophore). P63096. Gai1:RGS12 GoLoco peptide FP, rhodamine, 10 min. Potency, µM (highest dose often 61.6 µM), for the others: at the highest dose activity, negative = inhibition, usual class: inhibitors. 230,000 compounds, 0.44% hits; active means well fitted inhibition curve with a large enough effect, not every such curve was filed as active; inactive means no such curve, though single readings can be large or run the other way; further: potency means the concentration at half of the fitted maximal effect; on the % scale 0 is the no-effect control and ±100 the full control effect; nearly all actives have a fitted effect of over 30% in size
Target sequence (P63096 whole entry, looked up): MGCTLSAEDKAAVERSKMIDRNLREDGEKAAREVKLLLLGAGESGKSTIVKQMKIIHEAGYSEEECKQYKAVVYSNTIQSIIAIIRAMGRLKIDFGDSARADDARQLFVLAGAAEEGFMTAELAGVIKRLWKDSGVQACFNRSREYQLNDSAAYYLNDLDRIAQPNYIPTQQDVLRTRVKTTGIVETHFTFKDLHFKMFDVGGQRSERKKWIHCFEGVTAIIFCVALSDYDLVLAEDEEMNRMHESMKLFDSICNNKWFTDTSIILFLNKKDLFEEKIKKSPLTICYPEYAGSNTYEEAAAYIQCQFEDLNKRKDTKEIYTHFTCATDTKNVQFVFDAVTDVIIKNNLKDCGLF
Tau fluor cs = counter-screen for tau fibril formation inhibitors. tau K18 P301L Alexa594 fluorescence, heparin fibrillization. Potency, µM (series often up to 57.7 µM), inactives show top-dose activity change, negative = decrease. 280,000 compounds, 0.93% hits. AID 1463; further: potency means the concentration at half of the fitted maximal effect; on the % scale 0 is the no-effect control and ±100 the full control effect; nearly all actives have a fitted effect of over 55% in size
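Human tau K18 P301L (15 uM unlabeled, 0.24 uM Alexa 594-labeled) in 100 mM sodium acetate pH 7 with 20 uM heparin, 6 hr at 37 C. ThT 30 uM added, 1 hr ambient; Alexa 594 FP and total fluorescence read at 555/632 nm.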
Tau fibril TEM = Inhibits human tau fibrillization | shares compounds with Tau fibril ThT | recombinant tau K18 P301L fibrillization, TEM grading; stronger effect = higher value | fibril grade (0 = clumped fibrils, 4 = only tiny pieces) (concentration not given with the values) | 45 compounds, 70% hits | AID 1719;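 active means compounds whose electron micrographs showed tau fibrils broken into shorter filaments or fragments, graded high on fibril breakup; inconclusive means micrographs gave an unclear fibril picture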
tau sediment = inhibitors of human tau fibrillization, sedimentation test | shares compounds with Tau fibril ThT | recombinant tau K18 P301L (four-repeat tau fragment), sedimentation SDS-PAGE densitometry | inhibition, % at 100 µM | 110 compounds, 50% hits; in the data active means inhibition above about 40%; inconclusive means no clear call, values can overlap the other calls; inactive means below about 18%
The depositor's hits bear a star; ? = inconclusive; nt = no result given; [ ] = remark or other dose. Unless noted, the call rests on the fitted dose curve; in most records, active means well fitted curve in the direction sought with a large enough effect; inconclusive means small, poorly fitted or top-dose-only effect, or another doubt; inactive means no such curve, though single readings can be large; an effect the other way counts as inactive or inconclusive.

SMILES | Tau fibril ThT | Tau fibril FP | TexasRed fluor | TRb-SRC2 inh | GoLoco inh red | Tau fluor cs | Tau fibril TEM | tau sediment
COc1ccc([N+](=O)[O-])cc1NC(=O)Cc1ccccc1Cl | 2% | -9% | -2% | 3% | -6% | -11% | nt | nt
COc1cccc(/C=N/NC(=O)c2ccc3nc[nH]c3c2)c1O | ? | -13% | -9% | -3% | 11% | -25% | nt | nt
COc1ccc(Nc2ccnc3ccccc23)cc1 | 5% | -1% | -8% | 3% | 12% | 0% | nt | nt
COC(=O)c1c(NC(=O)CCCOc2cccc(C)c2)sc2c1C(C(=O)OC)CC2 (configuration not stated) | 3.2µM* | ? | ? | -3% | nt | -28% | 2* | 56*
Nc1nc2cc(S(=O)(=O)NC3=NCCCCC3)ccc2s1 | 5µM* | ? | -12% | -1% | 0% | -25% | 2* | 69*
NNC(=O)CCc1ccc2ccc3ccccc3c2c1 | nt | nt | nt | nt | 5%[14.2 µM] | nt | nt | nt
CCn1c(C)[n+](Cc2ccccc2)c2ccc(Cl)cc21 | -6% | -2% | 0% | -4% | -33% | -2% | nt | nt
CSc1ccc(CCNC(=O)C(C)n2c(C)c3cnn(-c4ccccc4)c(=O)c3c2C)cc1 (configuration not stated) | -2% | 1% | -1% | -2% | nt | -9% | nt | nt
O=C(N/N=C/c1ccc([N+](=O)[O-])o1)C(O)c1ccccc1 (configuration not stated) | nt | 0% | 3% | -1% | 4% | -7% | nt | nt
CCOC(=O)c1nn(-c2ccccc2)c(=O)c2c(NC(C)=O)scc12 | 2% | -4% | -2% | 4% | -1% | -7% | nt | 11
N[C@H](C(=O)O)[C@H](O)C(=O)O | -4% | -1% | -18% | 1% | -11% | -1% | nt | nt
Cc1cc2c(NC(=O)Nc3ccccc3)cccc2nn1 | ? | ? | 21% | ? | -2% | -25% | ? | ?
Nc1scc2c(CO)nn(-c3ccccc3)c(=O)c12 | nt | nt | nt | nt | nt | nt | nt | 81*
CN(C)c1ccc(-c2cc[nH]c(=O)c2N)cc1 | nt | nt | nt | nt | nt | nt | 3* | 68*
COC(=O)c1c(NC(=O)C(C)(C)C)sc2c1C(C(=O)OC)CC2 (configuration not stated) | -5% | 2% | -5% | -8% | -11% | -3% | nt | 17
O=C(Cc1ccccc1)Nc1sc2c(c1C(=O)Nc1ccc(Cl)cc1)CCCC2 | 8.9µM* | ? | 6% | -9% | nt | -24% | 2* | 61*
C/C(=N\Nc1nc2ccccc2s1)c1ccc2c(c1)OCO2 | ? | -1% | -3%[53 µM] | -1%[53 µM] | 6% | ? | nt | nt
COc1ccc2c(c1)c(CC(=O)N1CCOCC1)c(C)n2C(=O)c1ccc(Cl)cc1 | -6% | 8% | -3% | -1% | 5% | -5% | nt | 9
Nc1cc(-c2ccncc2)c[nH]c1=O | 1.4µM* | 2µM* | -1%[201 µM] | ? | -10% | ? | 3* | 61*
